MCF10A rereplic – A quantitative high throughput screen for small molecules that induce DNA re-replication in MCF 10a normal breast cells | MCF 10A DNA re-replication, Hoechst nuclear intensity, 48 h | Potency, µM (doses to about 46.1 µM), actives largely listed as activators | 350,000 tested, 2.9% active; note: nearly all actives have a fitted effect of over 50% in size
SW480 rerep – A quantitative high throughput screen for small molecules that induce DNA re-replication in SW480 colon adenocarcinoma cells; SW480 DNA re-replication, Hoechst DNA content imaging, 48 h; Potency, µM (highest dose often 46.1 µM), hits mostly activators; 340,000 tested, 1.8% active; AID 624297, 2012; note: nearly all actives have a fitted effect of over 55% in size
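First, 250 cells per well were seeded. Next, compound or vehicle (23 nL) was pinned in, plates sat 48 hr at 37 C. Finally Hoechst was added for 40 min before fluorescence scanning.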
IL1B secr inh – qHTS for Inhibitors of Inflammasome Signaling: IL-1-beta AlphaLISA Primary Screen. THP-1 LPS/ATP IL-1B secretion, AlphaLISA, 16 h; active compounds read low. activity change, % at 57.5 µM. 360,000 tested, 4.7% active; in the data active = activity change below about -50%; inconclusive = mostly about -30% to -49%
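THP-1 cells pretreated 1 hr with compounds (up to 57.5 uM final), then stimulated with LPS (250 ng/mL final) plus ATP (1.25 mM final); secreted IL-1B measured by AlphaLISA after 16 hr, decreased signal indicating inhibition.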
VP16 counter – VP16 counterscreen qHTS for inhibitors of ROR gamma transcriptional activity. Drosophila S2 Gal4-VP16 UAS-luciferase, luminescence, 20 h. Potency, µM (series often up to 53.6 µM), usual class: inhibitors. 310,000 tested, 3.5% active. AID 2546, 2010;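 note: Gal4-VP16 expression switched on by copper sulfate through the metallothionein promoter; nearly all actives have a fitted effect of over 50% in size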
RORg inh – qHTS for inhibitors of ROR gamma transcriptional activity | AID 2551, 2010 | Drosophila S2 Gal4-RORgamma UAS-luciferase reporter, 20 h | 310,000 tested, 5.4% active | Nuclear receptor ROR-gamma (Mus musculus), P51450 | Potency, µM (series often up to 53.6 µM), actives largely listed as inhibitors; note: nearly all actives have a fitted effect of over 60% in size
Target sequence (P51450 whole entry, looked up, the tested form may be a part): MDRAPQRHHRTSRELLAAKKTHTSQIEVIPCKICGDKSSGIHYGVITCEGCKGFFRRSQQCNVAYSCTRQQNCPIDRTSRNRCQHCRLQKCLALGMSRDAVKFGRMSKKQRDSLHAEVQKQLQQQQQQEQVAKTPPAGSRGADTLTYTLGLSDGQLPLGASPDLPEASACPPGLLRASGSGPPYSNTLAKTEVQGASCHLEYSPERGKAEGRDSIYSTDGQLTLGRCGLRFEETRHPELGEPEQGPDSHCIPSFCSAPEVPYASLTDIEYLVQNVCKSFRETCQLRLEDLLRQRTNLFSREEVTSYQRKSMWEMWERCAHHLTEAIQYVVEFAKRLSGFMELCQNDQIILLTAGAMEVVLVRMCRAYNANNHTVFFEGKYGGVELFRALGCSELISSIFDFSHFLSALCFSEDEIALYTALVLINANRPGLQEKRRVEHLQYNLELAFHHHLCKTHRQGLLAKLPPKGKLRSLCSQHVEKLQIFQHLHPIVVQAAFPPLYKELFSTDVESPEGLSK
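Drosophila S2 cells stably expressing Gal4-DBD/mouse RORγ fusion under metallothionein promoter plus UAS-luciferase; compound 1 h, then 700 uM CuSO4 induction for 20 h at ambient temperature; inhibition read as reduced luminescence.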
Each line names hits and unclear results; the compound was inactive in the other large screens. Shown are actives, neighbours in structure and some others; about 11% of the full set was active somewhere. Unless noted, calls come from the whole dose curve; as a rule, active = well fitted curve in the direction sought with a large enough effect; inconclusive = small, poorly fitted or top-dose-only effect, or another doubt; inactive = no such curve, though single readings can be large; an effect the other way counts as inactive or inconclusive.

O=C(c1ccco1)N1CCC2(CCCN(Cc3ccccc3)C2)CC1	none (no result: MCF10A rereplic, SW480 rerep, IL1B secr inh)
CC1CCCC(NC(=O)CCCn2c(=S)[nH]c3ccccc3c2=O)C1C (stereo unspecified)	RORg inh 10µM
CCN(CC)S(=O)(=O)c1ccc(N2CCc3cc(OC)c(OC)cc3C2)nc1	MCF10A rereplic inconclusive, IL1B secr inh -90.8
O=C1CCN(Cc2ccco2)C(=S)N1	none (no result: VP16 counter, RORg inh)
N#Cc1cc2c(=O)n3ccccc3nc2n(Cc2ccco2)c1=NC(=O)c1ccco1	MCF10A rereplic 23µM
Cc1ccc(C2=NNC(=Nc3ccc(F)cc3)SC2)cc1	IL1B secr inh -74.3, VP16 counter inconclusive, RORg inh inconclusive
CN(C(=O)COC(=O)c1cccs1)c1ccccc1	none (no result: MCF10A rereplic, SW480 rerep, VP16 counter, RORg inh)
COc1ccc(-c2n[nH]c(=S)n2CC(C)C)cc1	VP16 counter inconclusive, RORg inh 10µM
Cc1cccc(NC(=O)Nc2ccc3c(c2)CCC3)c1	none
CCc1ccc(NC(=O)/C(C#N)=C/c2cc3ccc(C)cc3nc2N2CCOCC2)cc1	MCF10A rereplic 8.2µM
Cc1ccc(-c2nc(CS(=O)CC(=O)NC3CCCC(C)C3C)c(C)o2)cc1 (stereo unspecified)	IL1B secr inh -53.6
CC1CCC(C(C)C)C(OC(=O)COC(=O)c2cc(O)ccc2N)C1 (stereo unspecified)	MCF10A rereplic 23µM, SW480 rerep 26µM, IL1B secr inh -80, VP16 counter inconclusive
COC(=O)C1=C(O)/C(=C\c2ccc(OCC(=O)Nc3ccccc3OC)cc2)N=C1C	none
CCOC(=O)C1(CCCc2ccccc2)CCN(CCCn2cccn2)CC1	none
COc1ccccc1/C=N/NC(=O)c1ccccc1Cl	IL1B secr inh -67
O=C(NC1CCCC1)c1cc(COc2ccc3ncccc3c2)on1	VP16 counter 5.01µM, RORg inh inconclusive
COCCCN=C1NN=C(c2cc(C)n(Cc3ccco3)c2C)CS1	MCF10A rereplic inconclusive, SW480 rerep 5.8µM, VP16 counter inconclusive, RORg inh inconclusive
CCCn1c(SCC(=O)NNC(=O)c2ccc(C)cc2)nnc1C(C)C	none
Cc1cc(C)c(C#N)c(SCC(=O)c2cccs2)n1	IL1B secr inh -98
CCOC(=O)[C@]12CCC=C1N(Cc1ccc3c(c1)OCO3)C(=O)[C@H](CC(=O)N1CCOCC1)C2	none (no result: MCF10A rereplic, SW480 rerep, VP16 counter, RORg inh)
CCC(=O)Oc1c(C(=O)CC)cc2c(C)cc(=O)oc2c1C	IL1B secr inh -64.6
CC1(C(=O)NS(=O)(=O)c2ccc(C#N)cc2)CCN1C(=O)C1(c2ccccc2)CC1 (stereo unspecified)	none (no result: MCF10A rereplic, SW480 rerep, VP16 counter, RORg inh)
COc1cccc(C(NC(C)=O)c2nc(-c3ccccc3C)cs2)c1 (stereo unspecified)	none (no result: MCF10A rereplic, SW480 rerep, VP16 counter, RORg inh)
CCCCn1cnc2c(SCc3ccccc3Cl)nc(N)nc21	MCF10A rereplic 16.4µM, SW480 rerep inconclusive, IL1B secr inh -87.3 (no result: VP16 counter, RORg inh)
c1csc(-c2ccc(N3CCOCC3)nn2)c1	VP16 counter 11µM, RORg inh inconclusive
COc1ccc(/C=N/OCC(=O)N2CC3(C)CC2CC(C)(C)C3)cc1 (stereo unspecified)	IL1B secr inh inconclusive
COc1ccc(NC(=O)C2Cc3c(-c4ccc5c(c4)OCO5)ccnc3O2)cc1 (stereo unspecified)	none (no result: MCF10A rereplic, SW480 rerep, VP16 counter, RORg inh)
CC(C)N(C)C1=CC(=O)C(N(C)C(C)C)=CC1=O	none (no result: VP16 counter, RORg inh)
CCNc1nc(OCC)nc(N2CCC(Cc3ccccc3)CC2)n1	VP16 counter 4µM, RORg inh 5.6µM
CN1CCN(c2nc(NCc3ccco3)nc(N)c2[N+](=O)[O-])CC1	MCF10A rereplic inconclusive, SW480 rerep 13µM
S=C(Nc1ccccc1)N1CCn2c1nc1ccccc12	SW480 rerep inconclusive, VP16 counter 5.01µM, RORg inh 0.562µM
Cc1cc2ccccc2n1CCNC(=O)c1ccc(S(=O)(=O)N2CCOCC2)cc1	MCF10A rereplic 3.7µM, SW480 rerep 16µM
O=C(C1CC1)N1N=C(c2ccccc2)CC1(O)C(F)(F)F (stereo unspecified)	none
COc1ccc(-c2cc(C(F)(F)F)n3ncc(C(=O)N(C)Cc4ccccc4)c3n2)cc1	MCF10A rereplic inconclusive, SW480 rerep 23µM, IL1B secr inh -56
COc1ccccc1C1CC(=O)Oc2cc3c(cc21)OCO3 (stereo unspecified)	none (no result: MCF10A rereplic, SW480 rerep, IL1B secr inh)
CCN(C(=O)COC(=O)c1ccc(=O)n(Cc2ccccc2)n1)C1CCS(=O)(=O)C1 (stereo unspecified)	none (no result: VP16 counter, RORg inh)
O=C(CCN1CCOCC1)c1ccc2c(c1)OCCO2	MCF10A rereplic 6.5µM, SW480 rerep inconclusive, VP16 counter 3.2µM, RORg inh inconclusive
O=[N+]([O-])c1ccc(Sc2ccncn2)c([N+](=O)[O-])c1	IL1B secr inh -79.9 (no result: MCF10A rereplic, SW480 rerep, VP16 counter, RORg inh)
Cc1cccn2c(=O)c3cc(C#N)c(=NC(=O)c4cccs4)n(CCCOC(C)C)c3nc12	MCF10A rereplic inconclusive, SW480 rerep 21µM
C=CCOc1ccc(Br)cc1/C=C1/SC(=Nc2ccc(C(=O)O)cc2)NC1=O	MCF10A rereplic 8.2µM
Cc1cc(C)n(Cc2ccc(F)cc2)c(=O)c1C#N	none
Cc1ccc(OCCNc2ccc(S(=O)(=O)N3CCCC3)cn2)cc1	SW480 rerep 21µM (no result: VP16 counter, RORg inh)
COCCCn1c(=NC(=O)c2ccncc2)c(C#N)cc2c(=O)n3cccc(C)c3nc21	SW480 rerep inconclusive, RORg inh inconclusive
O=C(OCC(=O)N1CCCC1)c1c(Cl)ccc(Cl)c1Cl	none
Cc1cc(N2CCN(C(=O)c3cccs3)CC2)c(F)cc1[N+](=O)[O-]	MCF10A rereplic inconclusive, VP16 counter inconclusive, RORg inh inconclusive
COc1ccc(/C=N/Nc2ccc([N+](=O)[O-])cc2)cc1O	MCF10A rereplic 12µM, SW480 rerep 16µM, IL1B secr inh -66, RORg inh inconclusive
Cc1ccc(C(=O)NC(=S)c2c(C)cc3ccccn23)cc1	none (no result: MCF10A rereplic, SW480 rerep, VP16 counter, RORg inh)
CC(C)[C@@H](CC(=O)N[C@@H]1CCCC[C@H]1C(=O)N[C@H](CC(=O)N[C@@H](CCC(=O)O)CC(=O)O)Cc1ccccc1)NC(=O)C[C@H](CO)NC(=O)[C@@H]1CNCC[C@H]1N	none (no result: MCF10A rereplic, SW480 rerep, IL1B secr inh)
CC(Oc1ccc(Cl)cc1)C(=O)NCCN1C(=O)S/C(=C\c2cccnc2)C1=O (stereo unspecified)	IL1B secr inh -78, VP16 counter inconclusive
CCOc1ccc(C(O)(c2ccccc2)C(CN2CCCC2)c2ccccc2)cc1 (stereo unspecified)	SW480 rerep 20.6µM, IL1B secr inh -60.9
COc1ccc(CC(=O)NC(=S)Nc2ccc(S(N)(=O)=O)cc2)cc1	VP16 counter inconclusive
O=C(NCCCN1CCCC1=O)C(=O)NCC1OCCN1S(=O)(=O)c1cc(F)ccc1F (stereo unspecified)	none (no result: MCF10A rereplic, SW480 rerep, VP16 counter, RORg inh)
O=c1[nH]c2cc([N+](=O)[O-])ccc2c2ccccc12	none (no result: VP16 counter, RORg inh)

Screening results deposited in PubChem by National Center for Advancing Translational Sciences (NCATS).
